# Experimental data: PubChem BioAssay (NCATS)
# Records with an inconclusive call do not appear. Entries that show only a call come without a potency. Activity calls are given as the source filed them. Calls come from the whole dose curve; as a rule, active = well fitted inhibition curve with a large enough effect; inconclusive = small, poorly fitted or top-dose-only effect; inactive = flat fitted curve, though single readings scatter.
# How the values were obtained:
# Experiment in all cases: qHTS profiling for inhibitors of Plasmodium falciparum proliferation (AID 504749); note: nearly all actives have a fitted effect of over 60% in size
# Conditions in all cases: P. falciparum in erythrocytes, SYBR Green DNA, 72 h; series mostly up to 28.7 µM
# CP237 = test system: CP237
# In short: (§1)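 SYBR Green fluorescence (ex 485 nm, em 535 nm) reports parasite DNA after 72 h compound exposure of infected red cells at 0.3% parasitemia, 2.5% hematocrit; signal normalized to 0.29 uM artemisinin and vehicle wells.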
# CP238 = test system: CP238
# In short: as §1
# CP247 = test system: CP247
# In short: as §1
# CP250 = test system: CP250
# In short: as §1
# CP252 = test system: CP252
# In short: as §1
# CP256 = test system: CP256
# In short: as §1
# CP262 = test system: CP262
# In short: as §1
# CP265 = test system: CP265
# In short: as §1
# CP266 = test system: CP266
# In short: as §1
# CP260 = test system: CP260
# In short: as §1
# Potency is the fitted concentration of half-maximal effect.
Compound,Potency (CP237),outcome (CP238),outcome (CP247),outcome (CP250),outcome (CP252),outcome (CP256),outcome (CP262),Potency (CP265),outcome (CP266),Potency (CP260)
CCCCCCCCCCCCCCCCCCOC[C@H](COP(=O)([O-])OCC[N+](C)(C)C)OC,inactive,inactive,inactive,inactive,inactive,inactive,inactive,inactive,inactive,
CN1C2CCC1CC(OC(c1ccccc1)c1ccccc1)C2 (centres undefined),,inactive,,,,,,inactive,,
CC(O)C(O)[C@H]1CNc2nc(N)[nH]c(=O)c2N1 (some centres undefined),inactive,inactive,inactive,inactive,inactive,inactive,inactive,inactive,inactive,inactive
CC(C)NC[C@H](O)COc1ccc(CC(N)=O)cc1,inactive,inactive,inactive,inactive,inactive,inactive,inactive,inactive,,inactive
c1ccc(C2CN3CCSC3=N2)cc1 (centres undefined),3.98 µM (active),,,,,,inactive,4.47 µM (active),,10 µM (active)
CCCCCCCCCCCCCCC[C@H](O)[C@H](N)CO,inactive,inactive,inactive,inactive,inactive,inactive,inactive,inactive,inactive,inactive
